# CYP2C19 inhib: blockers of cytochrome P450 2C19 activity – biochemical, luminescence, ADME assay, primary screen | actives 21% (n = 96,000) | P33261 | inhibition, % at 5 µM | CYP2C19 Supersomes, luciferin-H EGE luminescence, 30 min;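 active = CYP2C19 inhibition above a set limit at 5 µM in the primary screen, cut at about 50% in these data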;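 note: plate controls were negative control wells for no effect and 2.5 mM tranylcypromine positive control for full effect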
# CYP2C19 act: human CYP2C19 activators, primary screen, biochemical, luminescence; 96,000 tested, under 10 active; activation factor at 5 µM; recombinant CYP2C19, luciferin-H EGE luminescence; stronger effect = higher value; 0 = fully inhibited enzyme, 1 = untreated enzyme;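 active = activation factor of at least 2 at 5 µM in the primary screen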;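 note: 0 = wells with 2.5 mM tranylcypromine and 1 = vehicle-only wells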
# CYP2C9 activ: human CYP2C9 activators, primary screen, biochemical, luminescence | activation factor at 5 µM | recombinant CYP2C9, luciferin-H conversion; stronger effect = higher value; factor 1 = untreated enzyme, 0 = blocked | actives 1.4% (n = 96,000);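 active = activation factor of 2 or more for CYP2C9 at a 5 µM dose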;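 note: 0 = sulfaphenazole-blocked wells and 1 = vehicle-only wells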
# Target sequence (P11712 whole entry, looked up): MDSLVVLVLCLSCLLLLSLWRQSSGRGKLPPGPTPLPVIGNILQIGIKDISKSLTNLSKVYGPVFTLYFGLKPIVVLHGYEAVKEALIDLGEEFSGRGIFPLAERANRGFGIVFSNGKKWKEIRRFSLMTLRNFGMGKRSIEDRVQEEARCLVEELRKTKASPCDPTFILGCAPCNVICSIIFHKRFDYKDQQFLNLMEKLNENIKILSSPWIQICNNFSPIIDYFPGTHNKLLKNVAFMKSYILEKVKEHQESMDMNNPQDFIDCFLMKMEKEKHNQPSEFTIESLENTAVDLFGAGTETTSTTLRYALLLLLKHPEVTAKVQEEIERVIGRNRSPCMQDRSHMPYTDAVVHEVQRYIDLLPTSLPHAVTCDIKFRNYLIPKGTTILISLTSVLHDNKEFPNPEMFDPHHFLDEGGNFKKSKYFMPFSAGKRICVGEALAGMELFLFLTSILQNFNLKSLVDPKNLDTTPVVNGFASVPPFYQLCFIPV
# CYP2C9 inhib: blockers of cytochrome P450 2C9 activity – biochemical, luminescence, ADME assay, primary screen; P11712; CYP2C9 Supersomes, luciferin-H conversion; inhibition, % at 5 µM; actives 20% (n = 96,000); AID 777, 2007;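 active = blocking of liver enzyme CYP2C9 beyond about 50% at 5 µM, limit read from the data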
# CD11b adhes enh: enhancers of CD11b/CD18 adhesion to fibrinogen, primary screen, K562 cells, luminescence | AID 1499, 2009 | activation, % at 10 µM | actives 0.07% (n = 93,000) | ATPlite luminescence;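 active = 10 µM primary screen giving 50% or more activity, confirmed by 40% or more on retest at that dose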
# CD11b adhes inh: inhibitors of CD11b/CD18 adhesion to fibrinogen, primary screen, K562 cells, luminescence. inhibition, % at 10 µM. AID 1497, 2009. actives 0.54% (n = 93,000). ATPlite luminescence; Mn2+ added to activate the integrin. Integrin beta-2 (Homo sapiens) + Integrin alpha-M (Homo sapiens), P05107+P11215;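 active = primary inhibition of 50% or more at 10 µM, then 40% or more on retest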
# * hit, by the source's call; . = no result given. Sampled rows, rich in hits. Any-hit rate of the full collection: about 28%.
SMILES,CYP2C19 inhib,CYP2C19 act,CYP2C9 activ,CYP2C9 inhib,CD11b adhes enh,CD11b adhes inh
O=C1Nc2ccc(S(=O)(=O)NCc3ccccn3)c3cccc1c23,34,0.7,0.9,11,-3,-22
CCOC(=O)C1=C(c2ccccc2)N=C2SCC(=O)N2C1c1ccc(OC)c(OC)c1 (stereo unspecified),10,0.9,0.8,21,-3,3
Cn1nc(-c2ccc(Cl)cc2)c2cc(C(=O)N3CCN(c4ccccn4)CC3)sc21,32,0.7,0.4,56*,5,62*
COc1ccccc1CCNC(=O)CSc1nc(-c2ccco2)cc(C(F)(F)F)n1,3,1,0.9,5,-1,-3
CCOC(=O)c1ccc(NC(=S)NC2CC(C)(C)NC(C)(C)C2)cc1,37,0.6,1.1,-14,.,.
CCn1cc(C(=O)NCc2ccccc2)c(=O)c2cc(F)c(N3CCN(C(=O)c4ccco4)CC3)cc21,53*,0.5,0.4,64*,-1,10
COc1ccccc1Cn1c(CCCO)nc2ccccc21,84*,0.2,0.3,65*,0,23
CC1CCc2sc(C(=O)OCC(=O)NCc3ccc(F)cc3)cc2C1 (stereo unspecified),.,.,.,.,-6,17
CC1CCN(c2ccc(NC(=O)c3cccnc3)cc2)CC1,35,0.6,0.3,72*,-6,-10
c1ccc(CN2CCN(c3ncccn3)CC2)nc1,54*,0.5,0.6,42,-7,-7
CCCCOc1ccc(C(=O)N2CCCCCC2)cc1,4,1,1.1,-7,6,-40
CCOC(=O)N1CCN(c2nc3ccccc3nc2C(C#N)C(=O)NCCc2ccccc2)CC1 (stereo unspecified),65*,0.3,0.3,73*,.,.
Nc1nc(-c2ccccc2)cc(N2CCCCC2)n1,51*,0.5,0.8,21,-4,4
COc1ccc(-n2nnnc2SCC(=O)Nc2cccc(C)n2)cc1OC,26,0.7,0.4,58*,1,-2
CSc1nnc2c(n1)OC(C1CC=C(C)CC1)Nc1ccccc1-2 (stereo unspecified),-9,1.1,1.3,-26,0,10
O=C(c1ccco1)N(CC1CCCO1)c1nc(-c2ccccc2)cs1 (stereo unspecified),87*,0.1,0.2,85*,10,1
Cc1ccc(S(=O)(=O)N2CCCN(S(=O)(=O)c3ccc(C(F)(F)F)cc3)CC2)cc1,33,0.7,2.5*,-149,-4,-14
C=CCN=Cc1sc2ccc(OCC)cc2c1O,.,.,.,.,0,6
O=C(CCSc1ccccc1)N1CCOCC1,37,0.6,1.1,-13,0,22
CCOC(=O)n1c(=O)n(Cc2ccccc2)c2ccccc21,70*,0.3,0.8,18,0,-7
COc1cccc(-c2nc(CS(=O)CC(=O)NC3CCCC3)c(C)o2)c1 (stereo unspecified),30,0.7,0.4,57*,-2,-10
Fc1ccc(Sc2cc(Cl)c(-c3ccccc3)nn2)cc1,45,0.5,0.4,57*,.,.
O=C(CC(c1ccccc1)c1ccccc1)Nc1ccc2c(c1)OCCO2,36,0.6,0.5,52*,.,.
O=C(COc1ccccc1)Nc1nn[nH]n1,-3,1,0.9,7,0,-8
COc1ncnc2c1NC(=O)CS2,5,1,1,0,0,-11
O=C(C1=COCCO1)N1CCN(C(c2ccccc2)c2ccccc2)CC1,4,1,0.3,67*,2,3
COc1ccc(N2Cc3cccc(C(=O)N4CCN(C(=O)c5ccco5)CC4)c3C2=O)cc1,26,0.7,0.4,64*,24,-10
COC(=O)c1cc(O)c(OCc2ccccc2)c(O)c1,95*,0.1,0.1,91*,2,-6
Cc1cc(Cl)ccc1OCC(=O)NCCOc1nc(N2CCCCC2)nc(N2CCOCC2)n1,9,0.9,0.8,24,2,3
O=C(CSc1n[nH]c(=O)n1C1CC1)Nc1cc(Cl)ccc1Oc1ccccc1,59*,0.4,0.2,83*,-2,11

# Source: PubChem (Sanford-Burnham Center for Chemical Genomics)
